Results as given in PubChem BioAssay AID430 (Sanford-Burnham Center for Chemical Genomics, 2006).
In all, about 63,000 compounds went through this assay and about 1,100 (1.7%) were called active. Cut-off read from the data, not from the text of the source: active = cytotoxicity above about 50%; inactive = the rest. The entries come from a sample that favours actives as a whole. Entries with a potency or affinity are not part of this list.

Assay: cytotoxicity in HPDE-C7 cells, cell-based, fluorescence, HTS (AID 430);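 note: cells exposed to compound for 48 hours before viability readout; 0% = vehicle and 100% = reference cytotoxic drug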
Details: HPDE-C7 pancreatic duct cells viability, at 10 µM, hits give high values

Q: Which cytotoxicity does the source give for `Cc1cccc(-n2c(SCC(=O)Nc3nonc3C)nnc2-c2ccoc2C)c1` here?
A: -16.1% (inactive)

Q: For `Cc1ccccc1OCC(O)Cn1c(SC(C)C)nc2c1c(=O)[nH]c(=O)n2C` (configuration not stated), which cytotoxicity is on record?
A: 0.7% (inactive)

Q: For `COc1ccc(CNCC(=O)Nc2cc(C)nn2-c2nc(C)cc(C)n2)cc1OC`, which cytotoxicity is on record?
A: 52.9% (active)

Q: For `CN(C)c1ccc(S(=O)(=O)c2ccc(Cl)cc2)cc1`, which cytotoxicity is on record?
A: 1% (inactive)

Q: For `CCOc1cc(C2c3c(n[nH]c3C)C(=O)N2c2ccc(Br)cc2)ccc1O` (configuration not stated), which cytotoxicity is on record?
A: 15.4% (inactive)

Q: For `Cc1ccc(C)c(C(=O)CSc2n[nH]c(C(C)C)n2)c1`, which cytotoxicity is on record?
A: -7.1% (inactive)

Q: With `CCN(CC)c1ccc(NC(=O)c2cc(OC)cc(OC)c2)c(C)c1` as the compound, how does the cytotoxicity read?
A: 53.5% (active)

Q: Which cytotoxicity does the source give for `COC(=O)C(C)NC(=O)C1CCCN1S(=O)(=O)c1cc(C)c(Cl)cc1C` (configuration not stated) here?
A: 7.8% (inactive)

Q: With `CCCCn1c(=O)[nH]c(=O)c2c1nc(COC(=O)c1c(C)noc1C)n2CCC` as the compound, how does the cytotoxicity read?
A: -7% (inactive)

Q: Which cytotoxicity does the source give for `Cc1cc(NCCCN)nc(-c2ccccc2O)n1` here?
A: 16.4% (inactive)

Q: Which cytotoxicity does the source give for `CC1(C)CC(=O)c2cnn(-c3nc4ccccc4[nH]3)c2C1` here?
A: -0.3% (inactive)

Q: With `CCCCc1ccc(-c2ccc(C)cc2O)nc1` as the compound, how does the cytotoxicity read?
A: -28.6% (inactive)

Q: Which cytotoxicity does the source give for `CCn1c(CSc2nccn2C)nc2cc(C(=O)O)ccc21` here?
A: 2.6% (inactive)

Q: With `Cc1c(NC(=O)Nc2ccc(Cl)cc2)c(=O)n(-c2ccccc2)n1C` as the compound, how does the cytotoxicity read?
A: -19.8% (inactive)

Q: For `O=C(CSCc1cccc(Br)c1)N1CCOCC1`, which cytotoxicity is on record?
A: -8.7% (inactive)

Q: Which cytotoxicity does the source give for `CCN1CCCC1CNC(=O)C1CCCN(S(=O)(=O)c2cccc3nsnc23)C1` (configuration not stated) here?
A: 61.7% (active)

Q: With `COc1ccc(OC)c(NC(=O)c2nnn(Cc3ccc(Br)cc3F)c2N)c1` as the compound, how does the cytotoxicity read?
A: 18.8% (inactive)

Q: For `COc1ccc(C2C(C(=O)NCCN3CCOCC3)c3ccccc3C(=O)N2C)cc1OC` (configuration not stated), which cytotoxicity is on record?
A: -4.3% (inactive)

Q: Which cytotoxicity does the source give for `COc1ccc2noc3c2c1C(=O)c1ccccc1-3` here?
A: 45.8% (inactive)

Q: For `COc1cccc(N2CCN(Cc3nc4ccccc4c(=O)[nH]3)CC2)c1`, which cytotoxicity is on record?
A: -2.6% (inactive)

Q: Which cytotoxicity does the source give for `COc1ccc(N2C(=O)CSC23C(=O)Nc2ccccc23)cc1OC` (configuration not stated) here?
A: -18.4% (inactive)

Q: Which cytotoxicity does the source give for `CC(=O)Nc1ccc(S(=O)(=O)N2CCN(c3cc(C)ccc3C)CC2)cc1` here?
A: 7.6% (inactive)

Q: With `Cc1ccc(S(=O)(=O)c2c(C)nn(C(C)(C)C)c2OC(=O)c2cccs2)cc1` as the compound, how does the cytotoxicity read?
A: -6.5% (inactive)

Q: With `CCCSc1nnc(NC(=O)Nc2ccccc2)s1` as the compound, how does the cytotoxicity read?
A: 6.3% (inactive)

Q: Which cytotoxicity does the source give for `Cc1csc(NC(=O)c2sc3nc(-c4cccs4)ccc3c2N)n1` here?
A: 60.5% (active)

Q: Which cytotoxicity does the source give for `CCCOc1ccc(CSc2nnc(CCC)n2N)cc1` here?
A: -13.5% (inactive)

Q: Which cytotoxicity does the source give for `CCCc1[nH]nc2c1C(c1ccncc1)C(C#N)=C(N)O2` (configuration not stated) here?
A: 6.1% (inactive)
